DAT uptake mod – human DAT dopamine uptake with cocaine, either direction. Q01959. LLC-PK1 hDAT cells, [14C]-dopamine uptake with cocaine IC80; actives deviate in either direction. B-score at 10 µM. hit rate 1.3% among 110,000;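 active = Z score or B-score, a plate-position-corrected score, falls beyond the plate's 99.7% confidence bounds, in either direction; inactive = both scores lie inside the 99.7% bounds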
D1 mod – D1 dopamine receptor (human) allosteric modulation. P21728. HEK293 D1, CRE-luciferase, dopamine EC30 potentiation; actives deviate in either direction. B-score at 10 µM. hit rate 5.9% among 58,000;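 active = luminescence count or its row- and column-corrected plate score outside the 99.7% band of the plate's sample wells, on either side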
FAK inh – inhibitors of human focal adhesion kinase; Q05397; inhibition, %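 (tested at 7 µM)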; biochemical FAK kinase activity assay; hit rate 0.84% among 97,000; in the data active = inhibition above about 19%
CD11b adhes inh – CD11b/CD18-fibrinogen binding inhibition | K562 CD11b/CD18 adhesion to fibrinogen, ATPlite luminescence; Mn2+ added to activate the integrin | inhibition, % at 10 µM | hit rate 0.54% among 93,000 | AID 1497;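 active = primary inhibition of 50% or more at 10 µM, then 40% or more on retest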
Target sequence (P05107 whole entry, looked up, other chains not shown): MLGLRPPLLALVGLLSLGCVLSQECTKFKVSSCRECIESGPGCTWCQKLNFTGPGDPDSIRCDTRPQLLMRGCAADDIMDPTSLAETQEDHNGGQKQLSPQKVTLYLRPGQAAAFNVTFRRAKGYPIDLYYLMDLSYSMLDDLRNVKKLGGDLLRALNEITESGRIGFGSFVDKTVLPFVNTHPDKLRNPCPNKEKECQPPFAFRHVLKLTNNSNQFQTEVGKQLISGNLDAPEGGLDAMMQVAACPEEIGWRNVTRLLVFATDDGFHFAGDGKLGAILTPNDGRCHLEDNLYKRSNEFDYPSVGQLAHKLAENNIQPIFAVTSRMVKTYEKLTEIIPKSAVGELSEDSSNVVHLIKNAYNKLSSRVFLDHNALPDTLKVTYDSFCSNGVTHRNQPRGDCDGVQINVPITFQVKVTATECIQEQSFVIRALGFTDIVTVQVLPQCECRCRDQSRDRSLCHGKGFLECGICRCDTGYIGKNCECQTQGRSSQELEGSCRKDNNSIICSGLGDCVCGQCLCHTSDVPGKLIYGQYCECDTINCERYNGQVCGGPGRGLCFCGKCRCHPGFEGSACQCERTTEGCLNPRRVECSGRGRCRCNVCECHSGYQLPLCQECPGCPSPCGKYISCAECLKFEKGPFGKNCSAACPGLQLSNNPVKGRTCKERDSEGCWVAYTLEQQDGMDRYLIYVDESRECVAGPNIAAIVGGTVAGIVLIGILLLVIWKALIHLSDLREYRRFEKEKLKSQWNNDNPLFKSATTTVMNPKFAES
PTK2B oligo ant – blocks oligomerization of human Pyk2 in cells; Q14289; Q293 cells, Pyk2 FERM NanoBiT luminescence; active compounds read low; z-score (the deposit names both 25 µM and 10 µM); hit rate 0.83% among 99,000;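 active = Z-score of -3 or lower, scaled per plate to the spread of control and sample wells; inactive = z-score above -3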;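 also: negative z-score means lost luminescence so less FERM oligomerization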
CD11b adhes enh – enhancers of human CD11b/CD18 binding to fibrinogen; P05107+P11215; K562 CD11b/CD18 adhesion to fibrinogen, ATPlite luminescence; activation, % at 10 µM; hit rate 0.07% among 93,000; AID 1499;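 active = 10 µM primary screen giving 50% or more activity, confirmed by 40% or more on retest at that dose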
D1 mod confirm – confirmation of human D1 dopamine receptor allosteric modulators; luminescence at 10 µM; HEK293 D1 CRE-luciferase, dopamine EC30 potentiation; active compounds read high; hit rate 88% among 2,200; AID 642; shares compounds with D1 mod;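 active = luminescence in either of two replicates above the same-plate mean plus 3 SD of the low-dose dopamine control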
D1 no dopamine – D1 (human) signaling in absence of dopamine; HEK293 D1 CRE-luciferase, luminescence, no dopamine; active compounds read high; hit rate 0.8% among 1,900; shares compounds with D1 mod; luminescence at 10 µM; in the data active = luminescence above about 3900
Isoprot counter – isoproterenol response counter-screen activity for D1 modulators; shares compounds with D1 mod; HEK293 D1 CRE-luciferase, isoproterenol EC30 counter-screen; calls only at 10 µM; hit rate 63% among 2,200; AID 647;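 active = luminescence in either replicate above plate mean of wells with a partly effective reference agonist dose plus 3 SD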;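 also: isoproterenol raises cAMP through native beta-adrenoceptor Gs so signal bypasses D1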
Large screens that a line does not name were inactive (follow-up assays come after a bar, where shown). This excerpt belongs to a sample that is enriched for hits.

CC(C)CCn1c(SCC(=O)c2ccccc2)nc2c1c(=O)[nH]c(=O)n2C	none
CCOC(=O)C1CCCN(C(=O)Cc2ccc(Cl)cc2)C1 (configuration not stated)	none (no result: D1 mod)
Clc1ccc(Cc2nn3c(Cn4nnc5ccccc54)nnc3s2)cc1	D1 mod 5.3 | D1 mod confirm 9044 | D1 no dopamine inactive | Isoprot counter active
CCOC(=O)CSc1nc2cccnc2n1-c1ccc(F)cc1	D1 mod 22 | D1 mod confirm 24340 | D1 no dopamine inactive | Isoprot counter active
COc1ccccc1CN1CCN(S(=O)(=O)c2ccccc2)CC1	none (no result: D1 mod)
Cc1cc(C)n(-c2nc3c(c(=O)[nH]c(=O)n3C)n2Cc2ccccc2)n1	D1 mod 7.93 | D1 mod confirm 11052 | D1 no dopamine inactive | Isoprot counter active
COc1cccc(-c2cc(C(F)(F)F)nc(NCc3ccco3)n2)c1	D1 mod 3 (no result: CD11b adhes inh, CD11b adhes enh) | D1 mod confirm 7368 | Isoprot counter active
Cc1cc(C)cc(NC(=O)C2(c3ccccc3)CC2(Cl)Cl)c1 (configuration not stated)	none (no result: D1 mod)
Cn1c(=O)n(C)c2cc(S(=O)(=O)NCc3ccco3)ccc21	D1 mod 2.38 (no result: FAK inh) | D1 mod confirm inactive | D1 no dopamine inactive | Isoprot counter inactive
CCCC(=O)Nc1nc2c(OC)ccc(OC)c2s1	none (no result: PTK2B oligo ant)
CCC(=O)Nc1nc2c(OC)ccc(OC)c2s1	D1 mod 2.94 (no result: PTK2B oligo ant) | D1 mod confirm 8516 | D1 no dopamine inactive | Isoprot counter inactive
Cc1ccc(-c2[nH]nc3c2C(c2ccoc2)C(C#N)=C(N)O3)cc1C (configuration not stated)	D1 mod 11 | D1 mod confirm 18284 | D1 no dopamine inactive | Isoprot counter active
Cc1noc(C)c1CSc1nc2sc(C)c(C)c2c(=O)n1C1CCCC1	D1 mod 10.5 | D1 mod confirm 13364 | D1 no dopamine inactive | Isoprot counter active
COCCNC(=O)c1ccc(N(C)S(=O)(=O)c2ccc(OC)c(OC)c2)cc1	D1 mod 11 (no result: CD11b adhes inh, CD11b adhes enh) | D1 mod confirm 14404 | D1 no dopamine inactive | Isoprot counter active
OC(CNC1CCCCC1)CN1CCN(CC(O)CNC2CCCCC2)CC1 (configuration not stated)	none (no result: DAT uptake mod, FAK inh, PTK2B oligo ant)
C=CCN=C(NC#N)SCC(=O)c1cccc(OC)c1	D1 mod 12 | D1 mod confirm 10808 | D1 no dopamine inactive | Isoprot counter active
O=C1Nc2ccc(S(=O)(=O)N3CCCC3)c3ccc(S(=O)(=O)N4CCCC4)c1c23	D1 mod 5.2 | D1 mod confirm 12808 | Isoprot counter active
Cc1ccc(N(Cc2ccco2)C(=O)c2cccc(S(=O)(=O)N(C)C)c2)cc1	D1 mod 3 | D1 mod confirm 11896 | D1 no dopamine inactive | Isoprot counter active
COCCOC(=O)c1c(C)nc(SCC(=O)Nc2ccc(C)cc2)c(C#N)c1-c1ccco1	none (no result: D1 mod, FAK inh)
COc1ccc(C2C3C(C)=NN=C3CC(C)(O)C2C(C)=O)cc1 (configuration not stated)	none (no result: DAT uptake mod, D1 mod, FAK inh, CD11b adhes inh, CD11b adhes enh)
Cc1nc2scc(-c3cccs3)c2c(=O)n1-n1cccc1	D1 mod 4.06 | D1 mod confirm 9316 | D1 no dopamine inactive | Isoprot counter active
CC1(C)C(c2cccs2)=NC(c2ccccc2)N1O (configuration not stated)	D1 mod 3.61 | D1 mod confirm 9348 | Isoprot counter active
O=S1(=O)N=C(N2CCCc3ccccc32)c2ccccc21	none (no result: CD11b adhes inh, CD11b adhes enh)
CC(CSc1nc2ccccc2s1)Cn1c(N2CCCC2)nc2c1c(=O)[nH]c(=O)n2C (configuration not stated)	D1 mod 2.46 | D1 mod confirm 13288 | Isoprot counter active
Cc1[nH]c2ccccc2c1C(=O)COC(=O)c1c(-c2c(F)cccc2Cl)noc1C	none (no result: DAT uptake mod, D1 mod, FAK inh, PTK2B oligo ant)
COC(=O)n1c(SC)nc2ccccc21	D1 mod 5.6 (no result: CD11b adhes inh, CD11b adhes enh) | D1 mod confirm 11396 | D1 no dopamine inactive | Isoprot counter active
CCOc1ccc(C(=O)NCC(=O)OC(C)C(=O)NCc2ccco2)cc1OCC (configuration not stated)	D1 mod 6 | D1 mod confirm inactive | Isoprot counter active
CC(/C=N\NC(=O)CN1CCN(S(=O)(=O)c2ccc(C)cc2)CC1)=C\c1ccccc1	none (no result: DAT uptake mod, D1 mod, FAK inh, PTK2B oligo ant)
CCOC(=O)c1ccccc1-n1c(C)cc(C2N=C(N)Nc3nc4ccccc4n32)c1C (configuration not stated)	none (no result: D1 mod)
CCOc1cc(C)nc(NCc2ccccc2)n1	none (no result: D1 mod)
Cc1cc(C)n(-c2nc3c(c(=O)[nH]c(=O)n3C)n2CCc2ccccc2)n1	none
C=CCN=C(NC#N)SCc1ccccc1	none (no result: D1 mod, CD11b adhes inh, CD11b adhes enh)
CSc1ncccc1C(=O)OCc1ccccc1F	D1 mod 10.1 | D1 mod confirm 16732 | D1 no dopamine inactive | Isoprot counter active
COC(=O)c1cc(OC)c(OC)cc1N=CC1=C(O)CC(C)(C)CC1=O	D1 mod 4.1 | D1 mod confirm 9648 | D1 no dopamine inactive | Isoprot counter active
COc1ccccc1Nc1nc(N)nc(CSc2nncn2C)n1	D1 mod 12.4 | D1 mod confirm inactive | Isoprot counter inactive
CCCCNC(=O)n1c(SC)nc2ccccc21	none (no result: D1 mod)
COc1ccc(CN2CCN(C(=O)c3cccs3)CC2)cc1Br	D1 mod 6.37 (no result: CD11b adhes inh, CD11b adhes enh) | D1 mod confirm 12896 | Isoprot counter active
O=C(Nc1ccccc1F)c1cc2nc(C(F)F)cc(C(F)F)n2n1	none (no result: D1 mod, CD11b adhes inh, CD11b adhes enh)
CCCN=C(C)c1c(-c2ccccc2)[nH]n(-c2nc3ccccc3s2)c1=O	none (no result: D1 mod)
COc1ccc(C(c2nnnn2Cc2cccs2)N2CCN(c3ccccc3F)CC2)cc1OC (configuration not stated)	D1 mod 3.07, PTK2B oligo ant -3.65 (no result: FAK inh) | D1 mod confirm inactive | D1 no dopamine inactive | Isoprot counter inactive
CSc1ncccc1C(=O)OCc1ccccc1	none (no result: D1 mod)
O=C(CSc1nc(Nc2ccccc2)nc(N2CCOCC2)n1)Nc1ccc2c(c1)OCCO2	D1 mod 3.4 | D1 mod confirm 8860 | Isoprot counter active
O=C(c1ccc2c(c1)N(Cc1ccccc1)CCS2)N1CCCCC1	none (no result: D1 mod, PTK2B oligo ant)
